Measurements published in PubChem BioAssay (NCI).
The panel holds about 83,000 compounds, 20% with a hit somewhere; the sample as a whole holds those more often.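 For each line, cells grew in 96-well plates with the test compound present at a single concentration for 48 hours.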 The source made the active and inactive calls. The calls were made as follows: active = growth percent below 10; inactive = the rest.

Tests used:
Experiment in all cases: NCI-60 one-dose screen, 48 h (100 = growth as untreated, 0 = no growth, -100 = all killed)
Conditions in all cases: 10 µM unless noted
HCT-15 colon = tested on: HCT-15 colon
HT29 colon = tested on: HT29 colon
SNB-75 CNS = tested on: SNB-75 CNS
SNB-19 CNS = tested on: SNB-19 CNS
U251 CNS = tested on: U251 CNS
PC-3 prostate = tested on: PC-3 prostate
SK-MEL-5 melanoma = tested on: SK-MEL-5 melanoma
UACC-62 melanoma = tested on: UACC-62 melanoma
LOX IMVI melanoma = tested on: LOX IMVI melanoma
SK-MEL-28 melanoma = tested on: SK-MEL-28 melanoma
SK-MEL-2 melanoma = tested on: SK-MEL-2 melanoma
EKVX NSCLC = tested on: EKVX NSCLC
SN12C renal = tested on: SN12C renal
UO-31 renal = tested on: UO-31 renal
TK-10 renal = tested on: TK-10 renal
ACHN renal = tested on: ACHN renal
CAKI-1 renal = tested on: CAKI-1 renal
A498 renal = tested on: A498 renal
CCRF-CEM leukemia = tested on: CCRF-CEM leukemia
MOLT-4 leukemia = tested on: MOLT-4 leukemia

Row | Structure (SMILES) | growth (HCT-15 colon) | growth (HT29 colon) | growth (SNB-75 CNS) | growth (SNB-19 CNS) | growth (U251 CNS) | growth (PC-3 prostate) | growth (SK-MEL-5 melanoma) | growth (UACC-62 melanoma) | growth (LOX IMVI melanoma) | growth (SK-MEL-28 melanoma) | growth (SK-MEL-2 melanoma) | growth (EKVX NSCLC) | growth (SN12C renal) | growth (UO-31 renal) | growth (TK-10 renal) | growth (ACHN renal) | growth (CAKI-1 renal) | growth (A498 renal) | growth (CCRF-CEM leukemia) | growth (MOLT-4 leukemia)
1 | O=S(=O)(NCCCNc1nccc(-n2cnc3ccccc32)n1)c1ccc(C(F)(F)F)cc1 | 81.8% (inactive) | 96.3% (inactive) | 87.2% (inactive) | 94.2% (inactive) | 90.8% (inactive) | 66.7% (inactive) | 58.8% (inactive) | 62% (inactive) | 85.6% (inactive) | 103% (inactive) | 97.8% (inactive) | 75.1% (inactive) | 85.9% (inactive) | 60.7% (inactive) | 95.7% (inactive) | 87.1% (inactive) | 60.5% (inactive) | 72.1% (inactive) | 70.9% (inactive) | 67% (inactive)
2 | CC1(C)[C@@H](O)CC[C@]2(C)[C@H]3CC[C@@H]4[C@H]5[C@H](C(=O)/C=C\c6ccc([N+](=O)[O-])cc6)CC[C@]5(O)CC[C@@]4(C)[C@]3(C)CC[C@@H]12 | 27.5% (inactive) | 46.1% (inactive) | 42.1% (inactive) | 62.2% (inactive) | 69.9% (inactive) | 47.9% (inactive) | 75.8% (inactive) | 48.9% (inactive) | -7.58% (active) | 46% (inactive) | 102% (inactive) | 53.1% (inactive) | 73.5% (inactive) | 55.2% (inactive) | 123% (inactive) | 45.5% (inactive) | 27.4% (inactive) | 48.7% (inactive) | 12% (inactive) | 22.9% (inactive)
3 | Cc1ccc(NC(=O)c2ccc(CN3CCN(C)CC3)cc2)cc1Oc1ccc(-c2[nH]nc3ncnc(N)c23)cc1 | 99.4% (inactive) | 12.6% (inactive) | 75.1% (inactive) | 104% (inactive) | 86.8% (inactive) | 84.5% (inactive) | 85.2% (inactive) | 84.3% (inactive) | 66.7% (inactive) | 88.6% (inactive) | 103% (inactive) | 107% (inactive) | 96.4% (inactive) | 85.3% (inactive) | 110% (inactive) | 101% (inactive) | 92.5% (inactive) | 94.3% (inactive) | 59.5% (inactive) | 71.7% (inactive)
4 | C[C@H](CCC(=O)NCc1ccc(C(=O)Nc2ccccc2N)cc1)[C@H]1CC[C@H]2[C@@H]3[C@@H](O)C[C@@H]4C[C@H](O)CC[C@]4(C)[C@H]3CC[C@]12C | 88.3% (inactive) | 48.1% (inactive) | 91.5% (inactive) | 73.1% (inactive) | 64.3% (inactive) | 42.4% (inactive) | 63.3% (inactive) | 36.7% (inactive) | 59.6% (inactive) | 63.6% (inactive) | 68.8% (inactive) | 69.4% (inactive) | 69.5% (inactive) | 56.7% (inactive) | 54.8% (inactive) | 92.9% (inactive) | 58.4% (inactive) | 59.5% (inactive) | 7.16% (active) | 10.7% (inactive)
5 | Clc1nc2ccccc2nc1-c1nnc(C2CCCCC2)o1 | 71.7% (inactive) | 109% (inactive) | 97.2% (inactive) | 98.7% (inactive) | 97.9% (inactive) | 95.8% (inactive) | 98.8% (inactive) | 96.4% (inactive) | 66.6% (inactive) | 104% (inactive) | 102% (inactive) | 98.8% (inactive) | 101% (inactive) | 92.7% (inactive) | 105% (inactive) | 99.2% (inactive) | 89.5% (inactive) | 89.3% (inactive) | 84.9% (inactive) | 109% (inactive)
6 | CC(=O)N1C(=S)NC(=O)C1CC(C)C (configuration not stated) | 99.7% (inactive) | 115% (inactive) | 103% (inactive) | 102% (inactive) | 101% (inactive) | 106% (inactive) | 106% (inactive) | 93.7% (inactive) | 95.5% (inactive) | 101% (inactive) | 102% (inactive) | 102% (inactive) | 101% (inactive) | 93.2% (inactive) | 100% (inactive) | 105% (inactive) | 96.3% (inactive) | 109% (inactive) | 103% (inactive) | 105% (inactive)
7 | COc1ccc(C2c3sc4c(C)cccc4c3Oc3nc(CC(=O)Nc4ccccc4)[nH]c(=O)c32)cc1 (configuration not stated) | 51.9% (inactive) | 94.1% (inactive) | 39.4% (inactive) | 89% (inactive) | 106% (inactive) | 83.1% (inactive) | 76.9% (inactive) | 63.2% (inactive) | 48.5% (inactive) | 76% (inactive) | 92.8% (inactive) | 47.1% (inactive) | 79.1% (inactive) | 46.7% (inactive) | 141% (inactive) | 92.9% (inactive) | 46% (inactive) | 70.6% (inactive) | – | 101% (inactive)
8 | O=C(NNc1nc2cc(F)c(F)cc2n2c(CN3CC4CNCC4C3)ccc12)c1cnccn1 (configuration not stated) | 23% (inactive) | 26.3% (inactive) | 60% (inactive) | 25.9% (inactive) | 22.4% (inactive) | 22% (inactive) | 0.703% (active) | -1.09% (active) | 2.25% (active) | 27.4% (inactive) | 29.2% (inactive) | 19.5% (inactive) | 22.1% (inactive) | 14.1% (inactive) | 33.4% (inactive) | 15% (inactive) | – | 35.1% (inactive) | 9.82% (active) | 7% (active)
9 | Cc1noc(C)c1CSc1nc2ccccc2n1-c1ccccc1 | 106% (inactive) | 106% (inactive) | 30.9% (inactive) | 96.5% (inactive) | 102% (inactive) | 100% (inactive) | 94.4% (inactive) | 72.5% (inactive) | 88.2% (inactive) | 111% (inactive) | 107% (inactive) | 65.2% (inactive) | 81.4% (inactive) | 48.8% (inactive) | 58.9% (inactive) | 96.1% (inactive) | 41.6% (inactive) | 48.1% (inactive) | – | 97% (inactive)
10 | O=C(NNc1nc2cc(F)cc(F)c2n2cccc12)c1cnccn1 | 24.8% (inactive) | 26.2% (inactive) | 49.2% (inactive) | 25% (inactive) | 16.2% (inactive) | 24.1% (inactive) | 14.2% (inactive) | 5.21% (active) | 5.06% (active) | 25.8% (inactive) | 32.6% (inactive) | 8.74% (active) | 25.5% (inactive) | 18.1% (inactive) | 21.9% (inactive) | 14.5% (inactive) | – | 11.1% (inactive) | 10.6% (inactive) | 1.8% (active)
11 | COc1cc(-c2nn(C(C)(C)C)cc2-c2ccnc(NCCCNS(=O)(=O)c3ccc(C)cc3)n2)ccc1Cl | 80.5% (inactive) | 78.3% (inactive) | 54.7% (inactive) | 100% (inactive) | 92.3% (inactive) | 58.1% (inactive) | 83.1% (inactive) | 68.3% (inactive) | 72.7% (inactive) | 101% (inactive) | 87.4% (inactive) | 46.1% (inactive) | 60.8% (inactive) | 44% (inactive) | 65.2% (inactive) | 89.6% (inactive) | 27.4% (inactive) | 30.9% (inactive) | – | 44.8% (inactive)
12 | COc1ccc(S(=O)(=O)NCCCNc2nccc(-c3cn(C(C)(C)C)nc3-c3ccc(Cl)c(OC)c3)n2)cc1 | 78.5% (inactive) | 81% (inactive) | 50.5% (inactive) | 96.3% (inactive) | 98.9% (inactive) | 58.3% (inactive) | 85.8% (inactive) | 61.2% (inactive) | 72.7% (inactive) | 98.9% (inactive) | 89.7% (inactive) | 47.2% (inactive) | 57.1% (inactive) | 44.5% (inactive) | 60.3% (inactive) | 84.6% (inactive) | 25.5% (inactive) | 58.7% (inactive) | – | 60.6% (inactive)
13 | CNC(=O)c1cc(-n2ccc3cc(NC(=O)Nc4ccc(N5CCOCC5)c(C(F)(F)F)c4)ccc32)ccn1 | 30.2% (inactive) | 19.6% (inactive) | 17.1% (inactive) | 74.2% (inactive) | 42% (inactive) | 4.72% (active) | 4.69% (active) | 13.4% (inactive) | 13.3% (inactive) | 62.9% (inactive) | 68.8% (inactive) | 65.4% (inactive) | 55.3% (inactive) | 35.2% (inactive) | 61.3% (inactive) | 56.9% (inactive) | 41.3% (inactive) | 70.7% (inactive) | – | 13.8% (inactive)
14 | C=C(C)[C@@H]1CC[C@]2(COCCCNCCC#N)CC[C@]3(C)[C@H](CC[C@@H]4[C@@]5(C)CC[C@H](OCCCNCCC#N)C(C)(C)[C@@H]5CC[C@]43C)[C@@H]12 | 47% (inactive) | 49.9% (inactive) | 54.4% (inactive) | 83.5% (inactive) | 70.9% (inactive) | 42.5% (inactive) | 15% (inactive) | 69.1% (inactive) | -1.84% (active) | 90.5% (inactive) | 93.7% (inactive) | 36.1% (inactive) | 52% (inactive) | 41.3% (inactive) | 74.9% (inactive) | 65.3% (inactive) | 34.8% (inactive) | 43.3% (inactive) | – | 28.2% (inactive)
